Residues, ends and D or L forms follow the SMILES beside them. *: point of attachment. CH2Cl = ClC*
Assays:
Settings in all cases: Compound concentration 20.0 uM
[1] = biological target: Tyrosine-protein kinase ABL1 (Homo sapiens) (UniProt P00519)
[2] = biological target: Bromodomain-containing protein 4 (Homo sapiens) (UniProt O60885)
[3] = biological target: Cyclin-dependent kinase 2 (Homo sapiens) (UniProt P24941)
[4] = biological target: Casein kinase I isoform delta (Homo sapiens) (UniProt P48730)
Chain of Casein kinase I isoform delta (Homo sapiens) (P48730 whole entry, looked up, canonical isoform): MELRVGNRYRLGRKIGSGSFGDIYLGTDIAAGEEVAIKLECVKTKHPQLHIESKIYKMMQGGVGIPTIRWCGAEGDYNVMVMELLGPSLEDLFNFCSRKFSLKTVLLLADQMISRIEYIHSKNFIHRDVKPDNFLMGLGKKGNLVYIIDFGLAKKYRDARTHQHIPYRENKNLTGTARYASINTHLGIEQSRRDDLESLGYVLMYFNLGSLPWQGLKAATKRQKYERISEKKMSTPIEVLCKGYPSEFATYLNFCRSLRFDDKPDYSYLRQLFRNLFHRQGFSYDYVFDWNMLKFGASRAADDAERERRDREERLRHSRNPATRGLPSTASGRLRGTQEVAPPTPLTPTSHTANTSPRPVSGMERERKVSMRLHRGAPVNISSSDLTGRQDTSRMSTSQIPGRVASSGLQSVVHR

[5] = biological target: Glycogen synthase kinase-3 beta (Homo sapiens) (UniProt P49841)
Chain of Glycogen synthase kinase-3 beta (Homo sapiens) (P49841 whole entry, looked up): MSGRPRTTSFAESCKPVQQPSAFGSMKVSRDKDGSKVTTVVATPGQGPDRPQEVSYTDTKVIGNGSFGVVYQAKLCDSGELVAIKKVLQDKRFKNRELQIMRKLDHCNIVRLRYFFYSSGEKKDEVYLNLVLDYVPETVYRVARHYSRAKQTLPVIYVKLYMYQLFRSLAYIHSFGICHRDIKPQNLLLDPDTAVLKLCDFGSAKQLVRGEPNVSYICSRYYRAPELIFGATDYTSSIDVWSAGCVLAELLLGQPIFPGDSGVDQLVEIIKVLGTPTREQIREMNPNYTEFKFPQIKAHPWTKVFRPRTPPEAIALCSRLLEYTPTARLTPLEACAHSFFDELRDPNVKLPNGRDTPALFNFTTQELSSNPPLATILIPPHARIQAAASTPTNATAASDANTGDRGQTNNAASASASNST

[6] = biological target: Mitogen-activated protein kinase 1 (Homo sapiens) (UniProt P28482)
Chain of Mitogen-activated protein kinase 1 (Homo sapiens) (P28482 whole entry): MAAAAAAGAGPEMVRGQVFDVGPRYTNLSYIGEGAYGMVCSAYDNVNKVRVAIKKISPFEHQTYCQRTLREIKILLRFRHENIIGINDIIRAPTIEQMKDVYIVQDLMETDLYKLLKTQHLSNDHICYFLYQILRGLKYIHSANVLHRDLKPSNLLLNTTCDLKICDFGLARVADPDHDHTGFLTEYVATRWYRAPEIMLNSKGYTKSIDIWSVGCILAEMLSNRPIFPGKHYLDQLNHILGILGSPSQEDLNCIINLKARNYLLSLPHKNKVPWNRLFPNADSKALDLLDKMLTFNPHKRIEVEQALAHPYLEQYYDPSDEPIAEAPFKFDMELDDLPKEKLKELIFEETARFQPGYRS

[7] = biological target: T1, Aurora kinase A (Homo sapiens) (UniProt O14965)
T1 sequence (whole entry): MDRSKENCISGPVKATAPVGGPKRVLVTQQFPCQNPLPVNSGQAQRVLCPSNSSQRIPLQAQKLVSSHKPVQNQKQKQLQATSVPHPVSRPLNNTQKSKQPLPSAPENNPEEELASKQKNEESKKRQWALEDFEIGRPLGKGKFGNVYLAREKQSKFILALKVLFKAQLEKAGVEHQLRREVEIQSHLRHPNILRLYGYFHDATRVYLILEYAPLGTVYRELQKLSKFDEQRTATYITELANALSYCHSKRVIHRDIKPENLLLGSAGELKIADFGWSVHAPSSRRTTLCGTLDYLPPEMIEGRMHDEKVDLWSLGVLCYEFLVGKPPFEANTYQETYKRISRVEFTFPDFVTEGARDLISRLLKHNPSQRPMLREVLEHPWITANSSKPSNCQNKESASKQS

[8] = biological target: T2, Transcription intermediary factor 1-alpha (Homo sapiens) (UniProt O15164)
T2 sequence (whole entry): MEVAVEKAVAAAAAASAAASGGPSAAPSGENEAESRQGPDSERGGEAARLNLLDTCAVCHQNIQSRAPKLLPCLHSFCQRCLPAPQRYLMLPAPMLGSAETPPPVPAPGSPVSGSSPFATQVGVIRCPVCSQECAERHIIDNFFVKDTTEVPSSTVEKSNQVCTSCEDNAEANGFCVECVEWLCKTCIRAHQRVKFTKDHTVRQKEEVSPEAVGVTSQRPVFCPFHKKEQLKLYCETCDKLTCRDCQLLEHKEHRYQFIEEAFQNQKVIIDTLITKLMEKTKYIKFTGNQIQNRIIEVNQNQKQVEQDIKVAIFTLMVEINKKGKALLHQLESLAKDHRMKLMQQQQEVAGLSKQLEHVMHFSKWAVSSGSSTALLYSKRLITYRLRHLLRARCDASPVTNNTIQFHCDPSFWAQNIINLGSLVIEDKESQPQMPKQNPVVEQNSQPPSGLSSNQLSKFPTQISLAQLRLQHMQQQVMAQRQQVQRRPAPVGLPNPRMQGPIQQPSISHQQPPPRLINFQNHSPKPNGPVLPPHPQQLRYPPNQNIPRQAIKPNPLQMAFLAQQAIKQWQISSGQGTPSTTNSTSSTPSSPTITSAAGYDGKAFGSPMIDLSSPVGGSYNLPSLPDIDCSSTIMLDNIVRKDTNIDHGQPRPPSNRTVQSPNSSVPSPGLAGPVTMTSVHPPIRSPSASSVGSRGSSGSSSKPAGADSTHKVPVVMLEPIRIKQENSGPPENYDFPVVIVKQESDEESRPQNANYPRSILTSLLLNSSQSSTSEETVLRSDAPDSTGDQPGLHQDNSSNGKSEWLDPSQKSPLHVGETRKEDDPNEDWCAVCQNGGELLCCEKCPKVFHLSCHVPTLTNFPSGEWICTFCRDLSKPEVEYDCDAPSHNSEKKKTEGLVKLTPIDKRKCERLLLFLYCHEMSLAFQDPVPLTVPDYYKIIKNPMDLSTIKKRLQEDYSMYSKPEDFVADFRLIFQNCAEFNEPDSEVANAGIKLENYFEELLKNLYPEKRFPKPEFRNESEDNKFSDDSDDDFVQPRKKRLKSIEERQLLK

Chain of Tyrosine-protein kinase ABL1 (Homo sapiens) (P00519 whole entry): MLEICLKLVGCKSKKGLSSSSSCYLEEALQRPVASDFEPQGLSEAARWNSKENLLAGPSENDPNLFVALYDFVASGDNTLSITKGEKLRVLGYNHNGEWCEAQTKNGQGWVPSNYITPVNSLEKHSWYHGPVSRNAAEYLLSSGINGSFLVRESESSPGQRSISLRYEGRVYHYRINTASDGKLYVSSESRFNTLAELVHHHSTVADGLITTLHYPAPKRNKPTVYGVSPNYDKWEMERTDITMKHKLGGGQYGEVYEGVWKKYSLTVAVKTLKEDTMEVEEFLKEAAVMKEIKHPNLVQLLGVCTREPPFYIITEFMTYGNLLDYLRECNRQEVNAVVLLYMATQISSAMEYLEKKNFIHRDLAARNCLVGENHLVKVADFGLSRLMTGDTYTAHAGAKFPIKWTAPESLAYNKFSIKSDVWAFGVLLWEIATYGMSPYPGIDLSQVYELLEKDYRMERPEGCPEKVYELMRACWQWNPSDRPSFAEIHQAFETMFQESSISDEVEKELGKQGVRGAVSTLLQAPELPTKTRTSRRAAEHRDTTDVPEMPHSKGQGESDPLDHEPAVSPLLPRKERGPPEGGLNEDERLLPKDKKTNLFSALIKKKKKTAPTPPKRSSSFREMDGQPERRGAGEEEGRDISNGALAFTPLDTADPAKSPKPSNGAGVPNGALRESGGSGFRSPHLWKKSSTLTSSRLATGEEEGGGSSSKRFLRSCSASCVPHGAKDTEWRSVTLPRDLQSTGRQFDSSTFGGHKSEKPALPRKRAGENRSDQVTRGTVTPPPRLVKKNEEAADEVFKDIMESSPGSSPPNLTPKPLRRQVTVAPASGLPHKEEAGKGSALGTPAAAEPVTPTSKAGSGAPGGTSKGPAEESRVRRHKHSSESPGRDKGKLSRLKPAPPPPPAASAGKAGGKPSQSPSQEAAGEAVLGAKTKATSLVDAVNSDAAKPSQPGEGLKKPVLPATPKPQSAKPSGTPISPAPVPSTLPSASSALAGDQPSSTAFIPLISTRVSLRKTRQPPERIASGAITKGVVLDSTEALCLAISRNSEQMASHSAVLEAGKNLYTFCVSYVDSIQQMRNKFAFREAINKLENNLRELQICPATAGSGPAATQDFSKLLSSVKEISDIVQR

Row | Structure (SMILES) | ΔTm [1] | ΔTm [2] | ΔTm [3] | ΔTm [4] | ΔTm [5] | ΔTm [6] | ΔTm [7] | ΔTm [8]
1 | Cc1cc(C(=O)CN2CCC(O)CC2)c(C)n1-c1ccc(C#N)cc1 | 0.11 °C | -2.81 °C | -0.05 °C | -0.34 °C | -0.73 °C | 0.01 °C | -2.48 °C | -1.8 °C
2 | CCCOc1ccc(CCc2nc3cc(-c4c(C)noc4C)ccc3n2CCN2CCOCC2)cc1 | 0.14 °C | 0.27 °C | -1.68 °C | 0.28 °C | 1.16 °C | 0.33 °C | -1.97 °C | -1.29 °C
3 | Cc1ccnc(NS(=O)(=O)c2ccc(NC(=O)Nc3ccc(S(=O)(=O)Nc4nccc(C)n4)cc3)cc2)n1 | 0.29 °C | -0.01 °C | 0.44 °C | -0.62 °C | -1.11 °C | 0.44 °C | -1.78 °C | 2.1 °C
4 | Nc1nc2cc(CC[C@H]3C[C@@H](n4ccc5c(N)ncnc54)[C@H](O)[C@@H]3O)ccc2cc1Br | 2.92 °C | -1.76 °C | -4.38 °C | 4.13 °C | -8.32 °C | -17 °C | -10 °C | -0.53 °C
5 | CCC1CCCCN1C(=O)n1ncc(C(O)(c2ccccc2)c2ccccc2)n1 (stereo unspecified) | -3.62 °C | -3.03 °C | -0.45 °C | 0.07 °C | -6.94 °C | 0.16 °C | -2.31 °C | -1 °C
6 | CCCC[C@]1(CC)CS(=O)(=O)c2cc(CNC(CC(=O)O)CC(=O)O)c(OC)cc2[C@@H](c2ccccc2)N1 | 0.44 °C | 0.52 °C | -0.44 °C | -0.45 °C | -0.88 °C | 0.14 °C | -1.84 °C | 0.38 °C
7 | Cc1[nH]c2c(N3CCO[C@H](CO)C3)c(C#N)c(C(F)(F)F)nc2c1Cl | 0.59 °C | -1.62 °C | 1.92 °C | 0.2 °C | 1.93 °C | 1.85 °C | -1.95 °C | -1.25 °C
8 | O=C(NO)c1ccc(CN2CCCc3cc(Cl)ccc32)cc1 | 0.31 °C | -1.3 °C | -0.96 °C | -0.07 °C | 0.96 °C | -0.12 °C | -0.45 °C | -1.53 °C
9 | COc1ccc(Cc2nc(O)c3c(C)nc([C@@H](CCCc4ccccc4)[C@@H](C)O)n3n2)cc1OC | -0.12 °C | -2.72 °C | 0 °C | -0.14 °C | 1.15 °C | 0.16 °C | -1.36 °C | -0.56 °C
10 | N#Cc1ccc(-c2csc(NN=C3CCCC3)n2)cc1 | 1.02 °C | -1.71 °C | -3.5 °C | 0.34 °C | -3.93 °C | -0.09 °C | -0.22 °C | -1.63 °C
11 | O=C(N(CCc1ccccc1)C1CCCCC1)n1ncc(-c2ccc(OC(F)(F)F)cc2)n1 | -0.68 °C | -2.75 °C | 0.18 °C | 0.03 °C | -3.35 °C | 0.11 °C | -1.75 °C | 0.14 °C
12 | CC(=O)N[C@@H](CC(C)C)C(=O)N[C@@H](CCC(=O)O)C(=O)N[C@@H](Cc1cnc[nH]1)C(=O)N[C@@H](CC(=O)O)C(=O)CCl (Ac-LEHD-CH2Cl) | 0.46 °C | -2.67 °C | -0.58 °C | 0.2 °C | 0.91 °C | 0.29 °C | -1.15 °C | -1.2 °C
13 | O=C(O)/C(S)=C/c1c[nH]c2ccc(F)cc12 | -1 °C | -4.6 °C | -0.97 °C | 0.7 °C | -0.98 °C | 0.11 °C | 0.25 °C | -2.02 °C
14 | O=C(NCCc1cc(C(=O)NO)no1)c1ccc(Cl)c(Cl)c1 | 1.11 °C | -2.11 °C | 0.66 °C | 0.6 °C | -1.05 °C | 0.3 °C | -0.59 °C | -0.96 °C
15 | COc1cc2c(cc1OC)[C@H]1C[C@@H](O)[C@H](CC(C)C)CN1CC2 | 0.04 °C | 1.89 °C | 0.25 °C | -0.17 °C | -0.88 °C | 0.59 °C | -0.72 °C | 0.12 °C
16 | CC/C(=C(/c1ccc(/C=C/C(=O)O)cc1)c1ccc2[nH]ncc2c1)c1ccc(F)cc1Cl | -5.16 °C | -0.16 °C | -3.66 °C | -4.37 °C | 3.37 °C | 0 °C | 1.69 °C | 0 °C
17 | Cc1cc(C)c(-c2[nH]nc(C)c2C)cc1C(=O)N1CC(c2ccc(C#N)cc2)C1 | 1.06 °C | -3.66 °C | -0.16 °C | -0.21 °C | -0.42 °C | 0.26 °C | -2.18 °C | -0.05 °C
18 | C=CCc1cccc(CNc2nc3ccccc3n2CCC)c1O | 0.28 °C | -1.55 °C | 0.45 °C | 0.21 °C | 0.95 °C | 0.22 °C | -1.56 °C | 0.59 °C
19 | CC(=O)N1CCC(Nc2cc(C(=O)NC[C@H](O)CN3CCc4ccccc4C3)ncn2)CC1 | 0.44 °C | -0.33 °C | 0.19 °C | 0.07 °C | 0.18 °C | 0.06 °C | -0.79 °C | -0.38 °C
20 | COc1ncc(C)c(-c2ccc3c(c2)[nH]c(=O)c2cnn([C@H]4CCOC4)c23)c1C | 1.31 °C | -3.36 °C | -0.21 °C | -0.26 °C | 0.55 °C | -0.06 °C | -2.59 °C | -0.98 °C
21 | CC(=O)C(=Cc1cc(O)c(O)c([N+](=O)[O-])c1)C(C)=O | 0.06 °C | 0.74 °C | 0.04 °C | -0.82 °C | -0.72 °C | 0.27 °C | 0.07 °C | 0.21 °C
22 | CCOc1ccc(S(=O)(=O)Nc2ccc(Cl)cc2C#Cc2cnc(C(=O)O)cc2OC)c2ncccc12 | 0.04 °C | -2.23 °C | -0.26 °C | -7.02 °C | -2.42 °C | -0.03 °C | -2.9 °C | 0.7 °C
